This is an account of results in article PMC7862700, “An all-to-all approach to the identification of sequence-specific readers for epigenetic DNA modifications on cytosine”.

Common to all, as to test: DAPPL (digital affinity profiling via proximity ligation, sequencing); 10 mM Tris-HCl pH 7.5, 50 mM NaCl, 1 mM DTT, 4% glycerol, room temperature, 30 min; GST-TFs on glutathione beads, 16-mer random dsDNA library, 0.1% formaldehyde crosslink after washing; high values mean tight binding
Assay [1] deals with T1, FEV (Homo sapiens, UniProt Q99581 1-238).
T1 sequence: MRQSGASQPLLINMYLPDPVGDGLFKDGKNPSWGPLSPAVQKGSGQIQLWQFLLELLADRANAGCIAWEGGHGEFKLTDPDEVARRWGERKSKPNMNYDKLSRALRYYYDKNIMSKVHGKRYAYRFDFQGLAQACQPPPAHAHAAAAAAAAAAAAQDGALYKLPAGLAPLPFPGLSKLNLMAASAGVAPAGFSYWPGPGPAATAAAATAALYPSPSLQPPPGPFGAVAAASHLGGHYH
The note with it: protein: recombinant; tags: N-terminal GST; dsDNA, one strand shown. In short, it runs like this:
(§1)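 In yeast, human transcription factors were expressed with a GST fusion, then pulled down on glutathione beads and given DNA barcodes. Pooled with a tag-only sample, they were exposed to 200 nmole of a 16-mer random double-stranded DNA library (Tris/NaCl/DTT/glycerol buffer, room temperature, 30 min), washed, crosslinked with 0.1% formaldehyde, proximity-ligated using BsaI/T4 ligase for 1 h at 37 °C, PCR-amplified and read on an Illumina NextSeq500. Each hexamer's frequency of reads for a factor, divided by the matching frequency for the tag-only sample, gives the binding signal.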

The target of assay [2] is ETV5 (Homo sapiens, UniProt P41161 1-510). The settings on record: protein: recombinant; tags: N-terminal GST; dsDNA, one strand shown. In outline: as §1
The target in assay [3] is HSF1 (Homo sapiens, UniProt Q00613 1-529). The settings on record: protein: recombinant; tags: N-terminal GST; chain copies: 3; dsDNA, one strand shown. In short, it runs like this: as §1
For assay [4], the target named is T2, SPIC (Homo sapiens, UniProt Q8N5J4 1-248).
T2 sequence: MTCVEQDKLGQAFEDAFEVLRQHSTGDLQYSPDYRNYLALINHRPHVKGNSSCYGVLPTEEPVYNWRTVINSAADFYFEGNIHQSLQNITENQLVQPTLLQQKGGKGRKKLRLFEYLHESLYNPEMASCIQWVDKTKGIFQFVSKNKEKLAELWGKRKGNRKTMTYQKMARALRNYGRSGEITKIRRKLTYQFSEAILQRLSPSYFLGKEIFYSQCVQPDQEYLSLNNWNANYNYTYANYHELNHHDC
The settings on record: protein: recombinant; tags: N-terminal GST; dsDNA, one strand shown. In short, it runs like this: as §1

Assay [5] addresses ELF4 (Homo sapiens, UniProt Q99607 1-663). The note with it: protein: recombinant; tags: N-terminal GST; dsDNA, one strand shown. In short, it runs like this: as §1
For assay [6], the target named is T3, ELK4 (Homo sapiens, UniProt P28324-2 1-405).
T3 sequence: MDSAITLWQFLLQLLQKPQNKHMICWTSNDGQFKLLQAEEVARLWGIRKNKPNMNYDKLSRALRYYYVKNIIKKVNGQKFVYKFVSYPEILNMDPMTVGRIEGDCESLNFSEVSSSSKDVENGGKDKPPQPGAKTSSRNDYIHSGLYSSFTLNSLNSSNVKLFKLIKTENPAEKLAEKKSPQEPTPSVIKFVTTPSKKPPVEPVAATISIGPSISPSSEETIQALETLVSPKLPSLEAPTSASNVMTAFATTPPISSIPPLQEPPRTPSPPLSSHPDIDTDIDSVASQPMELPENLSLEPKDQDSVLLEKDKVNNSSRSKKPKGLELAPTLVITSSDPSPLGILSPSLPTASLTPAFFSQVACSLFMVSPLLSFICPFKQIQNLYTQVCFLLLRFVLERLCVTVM
The settings on record: protein: recombinant; tags: N-terminal GST; dsDNA, one strand shown. In short, it runs like this: as §1

Assay [7] addresses T4, ETV2 (Homo sapiens, UniProt O00321 1-342).
T4 sequence: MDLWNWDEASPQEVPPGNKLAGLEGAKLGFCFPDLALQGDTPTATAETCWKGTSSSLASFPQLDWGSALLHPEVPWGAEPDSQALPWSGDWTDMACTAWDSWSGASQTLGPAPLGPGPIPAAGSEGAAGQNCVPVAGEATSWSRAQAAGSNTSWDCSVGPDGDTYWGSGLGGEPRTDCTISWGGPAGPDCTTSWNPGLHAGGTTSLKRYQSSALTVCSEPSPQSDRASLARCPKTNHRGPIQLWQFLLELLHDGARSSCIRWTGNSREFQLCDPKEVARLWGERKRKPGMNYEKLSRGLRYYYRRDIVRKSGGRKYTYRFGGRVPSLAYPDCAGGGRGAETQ
The note with it: protein: recombinant; tags: N-terminal GST; dsDNA, one strand shown. In short, it runs like this: as §1

Assay [8] addresses T5, ELF3 (Homo sapiens, UniProt P78545 1-371).
T5 sequence: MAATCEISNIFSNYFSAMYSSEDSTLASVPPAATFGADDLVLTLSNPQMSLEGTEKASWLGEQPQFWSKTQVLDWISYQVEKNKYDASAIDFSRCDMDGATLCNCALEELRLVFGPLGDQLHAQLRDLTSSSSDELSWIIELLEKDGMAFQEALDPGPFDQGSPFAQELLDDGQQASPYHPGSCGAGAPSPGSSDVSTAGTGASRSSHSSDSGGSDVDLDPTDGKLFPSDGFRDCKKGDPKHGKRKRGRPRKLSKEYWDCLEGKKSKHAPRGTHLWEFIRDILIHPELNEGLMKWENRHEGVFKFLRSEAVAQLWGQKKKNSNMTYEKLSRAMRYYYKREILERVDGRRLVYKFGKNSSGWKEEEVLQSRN
The note with it: protein: recombinant; tags: N-terminal GST; dsDNA, one strand shown. In outline:
as §1

For assay [9], the target named is CRX (Homo sapiens, UniProt O43186 1-299). The note with it: protein: recombinant; tags: N-terminal GST; dsDNA, one strand shown. In outline:
as §1

Assay [10] has as its target ETV1 (Homo sapiens, UniProt P50549 1-477). The settings on record: protein: recombinant; tags: N-terminal GST; dsDNA, one strand shown. In short, it runs like this: as §1
The target of assay [11] is T6, ERF (Homo sapiens, UniProt P50548 1-548).
T6 sequence: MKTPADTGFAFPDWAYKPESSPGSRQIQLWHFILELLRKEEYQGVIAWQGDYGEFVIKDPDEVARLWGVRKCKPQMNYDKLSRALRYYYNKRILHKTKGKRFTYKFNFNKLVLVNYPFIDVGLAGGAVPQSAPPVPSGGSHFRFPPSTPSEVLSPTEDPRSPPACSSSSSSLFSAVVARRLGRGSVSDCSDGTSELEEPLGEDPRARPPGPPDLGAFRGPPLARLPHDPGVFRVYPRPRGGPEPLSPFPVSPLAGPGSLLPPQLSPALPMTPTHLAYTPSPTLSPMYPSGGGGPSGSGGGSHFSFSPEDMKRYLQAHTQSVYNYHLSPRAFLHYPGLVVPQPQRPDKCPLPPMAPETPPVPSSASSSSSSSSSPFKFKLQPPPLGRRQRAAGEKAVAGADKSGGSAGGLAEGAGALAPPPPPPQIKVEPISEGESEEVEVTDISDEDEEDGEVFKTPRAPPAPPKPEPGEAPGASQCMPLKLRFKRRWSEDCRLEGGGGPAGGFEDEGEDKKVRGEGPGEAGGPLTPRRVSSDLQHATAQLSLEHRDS
The settings on record: protein: recombinant; tags: N-terminal GST; dsDNA, one strand shown. In outline:
as §1

Assay [12] has as its target T7, ETV3L (Homo sapiens, UniProt Q6ZN32 1-361).
T7 sequence: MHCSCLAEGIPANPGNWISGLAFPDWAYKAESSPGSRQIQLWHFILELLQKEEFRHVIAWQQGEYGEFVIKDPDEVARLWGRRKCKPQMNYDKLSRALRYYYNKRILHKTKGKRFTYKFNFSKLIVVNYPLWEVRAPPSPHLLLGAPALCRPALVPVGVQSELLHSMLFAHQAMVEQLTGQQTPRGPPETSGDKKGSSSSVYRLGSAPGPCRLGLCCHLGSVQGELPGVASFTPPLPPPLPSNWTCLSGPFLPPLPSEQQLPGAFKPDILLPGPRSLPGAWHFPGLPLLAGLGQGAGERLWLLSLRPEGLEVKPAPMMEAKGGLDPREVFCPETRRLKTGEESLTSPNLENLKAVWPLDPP
The note with it: protein: recombinant; tags: N-terminal GST; dsDNA, one strand shown. In outline:
as §1

The target of assay [13] is T8, ETS2 (Homo sapiens, UniProt P15036 1-469).
T8 sequence: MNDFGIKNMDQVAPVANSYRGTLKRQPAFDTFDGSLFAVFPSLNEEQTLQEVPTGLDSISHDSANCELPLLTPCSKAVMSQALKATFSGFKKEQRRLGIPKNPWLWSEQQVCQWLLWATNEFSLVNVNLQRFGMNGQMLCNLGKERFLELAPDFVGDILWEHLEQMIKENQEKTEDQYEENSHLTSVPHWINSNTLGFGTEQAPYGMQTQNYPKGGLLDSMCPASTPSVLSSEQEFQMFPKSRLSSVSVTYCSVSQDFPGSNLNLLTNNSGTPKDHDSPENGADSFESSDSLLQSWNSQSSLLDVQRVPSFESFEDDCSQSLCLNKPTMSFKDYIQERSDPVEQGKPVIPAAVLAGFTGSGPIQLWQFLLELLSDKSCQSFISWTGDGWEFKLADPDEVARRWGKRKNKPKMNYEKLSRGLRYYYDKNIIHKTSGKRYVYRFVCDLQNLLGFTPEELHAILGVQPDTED
The note with it: protein: recombinant; tags: N-terminal GST; dsDNA, one strand shown. In short, it runs like this:
as §1

The target of assay [14] is T9, SPDEF (Homo sapiens, UniProt O95238 1-335).
T9 sequence: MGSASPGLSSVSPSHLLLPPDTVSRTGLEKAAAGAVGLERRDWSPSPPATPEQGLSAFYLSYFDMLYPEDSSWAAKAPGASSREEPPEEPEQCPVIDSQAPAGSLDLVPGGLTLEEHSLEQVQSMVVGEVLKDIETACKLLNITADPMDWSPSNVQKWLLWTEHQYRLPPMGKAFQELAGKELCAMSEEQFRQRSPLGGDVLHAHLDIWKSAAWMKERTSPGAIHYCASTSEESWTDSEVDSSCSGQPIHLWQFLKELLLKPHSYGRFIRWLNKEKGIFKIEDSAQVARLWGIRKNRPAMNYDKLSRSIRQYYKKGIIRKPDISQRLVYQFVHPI
The settings on record: protein: recombinant; tags: N-terminal GST; dsDNA, one strand shown. In short, it runs like this: as §1

For assay [15], the target named is T10, ETV7 (Homo sapiens, UniProt Q9Y603 1-341).
T10 sequence: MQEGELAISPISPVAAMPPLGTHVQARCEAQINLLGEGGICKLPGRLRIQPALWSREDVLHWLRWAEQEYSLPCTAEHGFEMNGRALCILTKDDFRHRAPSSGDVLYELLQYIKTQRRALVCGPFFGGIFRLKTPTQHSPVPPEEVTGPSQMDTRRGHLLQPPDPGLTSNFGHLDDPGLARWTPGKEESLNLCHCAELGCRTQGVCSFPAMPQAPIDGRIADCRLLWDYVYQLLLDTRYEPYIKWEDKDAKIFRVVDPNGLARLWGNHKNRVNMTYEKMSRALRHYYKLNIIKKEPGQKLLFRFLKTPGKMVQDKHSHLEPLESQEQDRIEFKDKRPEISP
The settings on record: protein: recombinant; tags: N-terminal GST; dsDNA, one strand shown. In short, it runs like this: as §1

The target of assay [16] is T11, ELF5 (Homo sapiens, UniProt Q9UKW6-2 1-255).
T11 sequence: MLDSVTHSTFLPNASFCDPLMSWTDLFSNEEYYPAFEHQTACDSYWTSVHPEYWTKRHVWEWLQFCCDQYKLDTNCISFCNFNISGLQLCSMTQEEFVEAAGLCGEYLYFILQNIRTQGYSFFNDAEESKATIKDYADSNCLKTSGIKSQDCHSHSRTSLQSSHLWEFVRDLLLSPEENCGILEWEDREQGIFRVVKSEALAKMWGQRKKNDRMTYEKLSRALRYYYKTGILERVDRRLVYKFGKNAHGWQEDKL
The note with it: protein: recombinant; tags: N-terminal GST; dsDNA, one strand shown. In outline:
as §1

For assay [17], the target named is T12, ETV3 (Homo sapiens, UniProt P41162-2 1-143).
T12 sequence: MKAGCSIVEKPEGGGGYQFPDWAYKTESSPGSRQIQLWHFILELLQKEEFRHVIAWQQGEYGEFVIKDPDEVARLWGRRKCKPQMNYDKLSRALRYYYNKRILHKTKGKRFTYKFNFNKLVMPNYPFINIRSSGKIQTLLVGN
The note with it: protein: recombinant; tags: N-terminal GST; dsDNA, one strand shown. In short, it runs like this:
as §1

In assay [18] the target is ETV6 (Homo sapiens, UniProt P41212 1-452). The note with it: protein: recombinant; tags: N-terminal GST; dsDNA, one strand shown. In short, it runs like this: as §1
ETV6, sequence (P41212 whole entry): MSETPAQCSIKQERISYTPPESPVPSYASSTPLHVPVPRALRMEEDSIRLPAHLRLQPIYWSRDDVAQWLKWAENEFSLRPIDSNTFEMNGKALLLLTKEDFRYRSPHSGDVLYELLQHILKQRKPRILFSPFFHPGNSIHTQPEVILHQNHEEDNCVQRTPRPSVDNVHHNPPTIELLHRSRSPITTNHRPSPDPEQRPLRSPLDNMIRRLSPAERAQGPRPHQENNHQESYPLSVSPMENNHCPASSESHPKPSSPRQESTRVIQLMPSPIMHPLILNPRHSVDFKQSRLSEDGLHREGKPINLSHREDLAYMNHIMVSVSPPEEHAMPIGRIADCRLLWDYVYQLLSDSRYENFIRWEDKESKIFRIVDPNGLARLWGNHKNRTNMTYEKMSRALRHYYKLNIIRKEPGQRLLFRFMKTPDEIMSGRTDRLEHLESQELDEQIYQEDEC

ELF4, sequence (Q99607 whole entry): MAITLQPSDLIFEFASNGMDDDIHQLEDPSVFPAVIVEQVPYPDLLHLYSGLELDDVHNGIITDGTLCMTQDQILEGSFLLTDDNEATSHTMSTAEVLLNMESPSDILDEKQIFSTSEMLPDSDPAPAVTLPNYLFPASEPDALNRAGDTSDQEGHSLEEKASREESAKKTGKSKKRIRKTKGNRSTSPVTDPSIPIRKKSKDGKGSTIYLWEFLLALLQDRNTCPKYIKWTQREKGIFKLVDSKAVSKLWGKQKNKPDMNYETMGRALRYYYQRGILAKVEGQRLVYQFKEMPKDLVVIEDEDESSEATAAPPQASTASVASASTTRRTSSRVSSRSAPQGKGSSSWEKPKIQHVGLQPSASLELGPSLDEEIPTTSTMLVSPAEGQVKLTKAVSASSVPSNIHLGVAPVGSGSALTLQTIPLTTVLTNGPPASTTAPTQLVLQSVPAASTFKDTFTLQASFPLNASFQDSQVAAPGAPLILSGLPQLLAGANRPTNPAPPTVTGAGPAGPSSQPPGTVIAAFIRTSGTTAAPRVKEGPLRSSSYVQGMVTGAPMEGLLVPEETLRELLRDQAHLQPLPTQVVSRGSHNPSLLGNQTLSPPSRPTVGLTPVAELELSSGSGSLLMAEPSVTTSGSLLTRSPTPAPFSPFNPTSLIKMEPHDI
ETV5, sequence (P41161 whole entry): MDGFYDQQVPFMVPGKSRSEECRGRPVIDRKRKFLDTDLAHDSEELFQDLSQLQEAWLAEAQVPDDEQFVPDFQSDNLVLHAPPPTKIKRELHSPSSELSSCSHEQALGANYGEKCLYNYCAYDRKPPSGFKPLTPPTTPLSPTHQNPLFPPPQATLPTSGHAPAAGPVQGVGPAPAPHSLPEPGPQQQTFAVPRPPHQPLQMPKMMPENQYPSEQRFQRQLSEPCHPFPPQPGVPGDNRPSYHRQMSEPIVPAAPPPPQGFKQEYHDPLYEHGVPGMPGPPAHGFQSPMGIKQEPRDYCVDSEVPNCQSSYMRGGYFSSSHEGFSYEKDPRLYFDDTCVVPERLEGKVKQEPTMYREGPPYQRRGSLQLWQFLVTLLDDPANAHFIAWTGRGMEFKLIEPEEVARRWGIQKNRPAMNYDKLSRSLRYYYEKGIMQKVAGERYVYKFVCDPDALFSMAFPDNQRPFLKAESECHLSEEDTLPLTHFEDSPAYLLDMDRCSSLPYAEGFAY
CRX, sequence (O43186 whole entry): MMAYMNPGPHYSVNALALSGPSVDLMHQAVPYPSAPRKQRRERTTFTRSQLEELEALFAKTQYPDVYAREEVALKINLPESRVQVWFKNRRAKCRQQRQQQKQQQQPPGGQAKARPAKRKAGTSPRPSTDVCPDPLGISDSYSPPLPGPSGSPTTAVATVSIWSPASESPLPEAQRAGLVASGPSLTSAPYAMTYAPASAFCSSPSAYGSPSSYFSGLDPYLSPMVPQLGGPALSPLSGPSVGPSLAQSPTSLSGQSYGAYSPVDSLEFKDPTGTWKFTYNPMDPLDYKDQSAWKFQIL
HSF1, sequence (Q00613 whole entry): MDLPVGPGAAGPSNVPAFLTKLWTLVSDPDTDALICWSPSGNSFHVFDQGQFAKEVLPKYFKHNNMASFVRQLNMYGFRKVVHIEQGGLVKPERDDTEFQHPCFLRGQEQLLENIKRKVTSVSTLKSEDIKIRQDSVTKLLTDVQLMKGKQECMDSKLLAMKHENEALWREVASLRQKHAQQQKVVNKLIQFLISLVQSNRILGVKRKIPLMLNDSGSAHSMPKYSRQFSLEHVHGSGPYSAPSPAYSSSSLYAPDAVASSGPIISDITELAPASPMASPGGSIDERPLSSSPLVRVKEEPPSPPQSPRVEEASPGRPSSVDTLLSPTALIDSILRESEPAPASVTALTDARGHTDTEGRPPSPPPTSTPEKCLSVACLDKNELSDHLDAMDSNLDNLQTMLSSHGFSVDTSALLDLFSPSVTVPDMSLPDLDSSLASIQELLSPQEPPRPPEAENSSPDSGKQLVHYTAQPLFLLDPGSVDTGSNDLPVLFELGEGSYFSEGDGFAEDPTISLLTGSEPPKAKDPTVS
ETV1, sequence (P50549 whole entry): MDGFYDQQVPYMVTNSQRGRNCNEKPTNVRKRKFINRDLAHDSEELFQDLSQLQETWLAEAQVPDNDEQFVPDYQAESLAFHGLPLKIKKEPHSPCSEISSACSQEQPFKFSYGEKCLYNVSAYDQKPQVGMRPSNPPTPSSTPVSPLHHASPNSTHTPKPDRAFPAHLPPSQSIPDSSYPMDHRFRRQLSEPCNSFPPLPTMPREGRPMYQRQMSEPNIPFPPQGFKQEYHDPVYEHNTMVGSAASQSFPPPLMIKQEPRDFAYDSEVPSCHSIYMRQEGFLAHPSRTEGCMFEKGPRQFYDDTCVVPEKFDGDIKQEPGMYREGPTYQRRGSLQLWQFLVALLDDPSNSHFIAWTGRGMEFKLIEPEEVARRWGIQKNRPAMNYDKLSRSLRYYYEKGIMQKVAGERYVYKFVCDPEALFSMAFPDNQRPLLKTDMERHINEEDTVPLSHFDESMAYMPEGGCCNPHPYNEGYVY

Turning to GCGACT, the binding signal in [1] was 1.31 fold enrichment (6-mer frequency, TF over GST control); in assay [2], 1.28 fold enrichment (6-mer frequency, TF over GST control); in assay [3], 1.11 fold enrichment (6-mer frequency, TF over GST control); in assay [4] it was 1.28 fold enrichment (6-mer frequency, TF over GST control); in [5], 1.13 fold enrichment (6-mer frequency, TF over GST control); in assay [6] it was 1.28 fold enrichment (6-mer frequency, TF over GST control). Further, the binding signal in assay [7] was 1.55 fold enrichment (6-mer frequency, TF over GST control); in assay [8], 1.05 fold enrichment (6-mer frequency, TF over GST control); in [9] it was 1.14 fold enrichment (6-mer frequency, TF over GST control); in [10], 1.22 fold enrichment (6-mer frequency, TF over GST control); in assay [11], 1.43 fold enrichment (6-mer frequency, TF over GST control); in assay [12], 1.17 fold enrichment (6-mer frequency, TF over GST control). In addition, the binding signal is 1.15 fold enrichment (6-mer frequency, TF over GST control) in assay [13]; 1.13 fold enrichment (6-mer frequency, TF over GST control) in assay [14]; 1.14 fold enrichment (6-mer frequency, TF over GST control) in assay [15]; 1.3 fold enrichment (6-mer frequency, TF over GST control) in assay [16]; 1.14 fold enrichment (6-mer frequency, TF over GST control) in [17]; 1.16 fold enrichment (6-mer frequency, TF over GST control) in assay [18].
